Test results: PubChem BioAssay AID504707 (The Scripps Research Institute Molecular Screening Center, 2011)
Screen size: about 340,000 compounds; about 280 (0.082%) were called active. This is one part of a sample in which actives are shown more often than they occur.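 The calls were made as follows: active = percent activation above the mean of all tested compounds plus 3 SD (cut at about 19% in these data); inactive = the rest.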

Molecular target: cAMP-dependent protein kinase type I-alpha regulatory subunit (Bos taurus) + cAMP-dependent protein kinase catalytic subunit beta (Mus musculus) (UniProt P00514+P68181)
Experiment: compounds dissociating PKAc from R1A subunit – biochemical, fluorescence polarization, Cy5-IP20, bovine R1A, mouse PKAc, primary screen (AID 504707);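 also: higher means more PKAc released from R1A so a rise in polarization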
Conditions: PKA-R1A dissociation, at 11.4 µM, active compounds read high, scaled: DMSO 0%, 113 µM cGMP 100%

Row | SMILES | activation
1 | C[C@H]1CN([C@@H](C)CO)C(=O)CCCn2nncc2CO[C@@H]1CN(C)S(=O)(=O)c1cccc(C#N)c1 | -0.38% (inactive)
2 | O=C(OCc1ccccc1)N1CCC2CC1c1ccc(-c3ccc4c(c3)OCO4)cc12 (stereo not drawn) | -1.02% (inactive)
3 | O=C(CNC(=O)N1CC(=O)Nc2ccccc21)Nc1ccc(Br)cc1F | -0.99% (inactive)
4 | NC1=CC(=O)C(=O)c2cccnc21 | 0.52% (inactive)
5 | COc1cc2ccc(C(C)=O)c(O)c2cc1OC | 4.58% (inactive)
6 | Cc1ccc(Cc2c(-c3ccccc3)nc3ccc(Cl)cn23)cc1 | -1.62% (inactive)
7 | C#CCN(C[C@H]1[C@H](OC(=O)NC2CCCC2)[C@H](OC(=O)NC2CCCC2)C[C@H]2C(=O)N(c3ccccc3)C(=O)[C@@H]12)S(=O)(=O)c1ccc(C)cc1 | 7.98% (inactive)
8 | CC1CCCC(NC(=O)COC(=O)c2ccccc2C(=O)N(C)C2CCCCC2)C1C (stereo not drawn) | 4.19% (inactive)
9 | O=Cc1cn(CCOc2ccc(F)cc2)c2ccccc12 | 1.87% (inactive)
10 | COCCn1c(SCC(=O)Nc2ccc(F)cc2F)nc2c(c1=O)SCC2 | -3.58% (inactive)
11 | COC(=O)C[C@H]1C[C@@H]2c3cc(NC(=O)Nc4ccccc4)ccc3O[C@@H]2[C@@H](CO)O1 | 1.1% (inactive)
12 | O=C(Nc1cccc(C(=O)O)c1)/C(=C\c1ccccc1)NC(=O)c1ccc(Br)o1 | 3.24% (inactive)
13 | Cc1cccc(C(=O)C(O)(c2ccccc2)C2CCCCC2=O)c1 (stereo not drawn) | -0.27% (inactive)
14 | COc1ccc(-c2ccc(CN3C(C(C)C)C(=O)N(Cc4cn(CC5CCCCC5)nn4)CCS3(=O)=O)cc2)cn1 (stereo not drawn) | 6.26% (inactive)
15 | Cc1ccc(NC(=O)Cn2sc3ccccc3c2=O)cc1 | 8.53% (inactive)
16 | CC(C)N(C(=O)CSc1nnc(NC2CC2)s1)c1ccccc1 | -3.79% (inactive)
17 | COc1cc(Br)c(-c2sc(Nc3ccccc3)n[n+]2-c2ccccc2)cc1OC | -4.44% (inactive)
18 | CC(C)c1cc(C(=O)N(C)C2CCCN(Cc3ccccc3F)C2)n(C)n1 (stereo not drawn) | -3.3% (inactive)
19 | CCN(C(=O)C1CCCN(c2nc(-c3ccc(OC)cc3)no2)C1)c1ccc(OC)cc1 (stereo not drawn) | -6.29% (inactive)
20 | O=C(O)C1=C(C(=O)O)C2CCC1C2 | 7.53% (inactive)
21 | CCN(CC)C(=O)C1=C(C)N(Cc2ccc(F)cc2)C(=O)C(CC(=O)NC2CCCC2)C1 (stereo not drawn) | 12.1% (inactive)
22 | CCCNC(=O)C1CC(=O)N(c2ccc(OCc3ccccc3)cc2)C1 (stereo not drawn) | 3.3% (inactive)

Row | SMILES | activation
23 | Cc1ccc(C(=O)O)cc1-c1ccc(/C=C2\SC(=O)N(CC(=O)Nc3ccc4c(c3)OCO4)C2=O)o1 | 0.69% (inactive)
24 | CCCn1nnnc1NCc1ccc(OC)cc1 | -2.85% (inactive)
25 | Cc1ccn(CC(=O)NC2CCCN(Cc3ccccc3F)C2)n1 (stereo not drawn) | 3.67% (inactive)
26 | Cc1ccc2nc3c(cc(C(=O)NCCc4ccccc4)c(=N)n3CC3CCCO3)c(=O)n2c1 (stereo not drawn) | 20.5% (active)
27 | CCOc1ccc(CCNC(=O)COC(=O)c2ccc(C)c(S(=O)(=O)N3CCOCC3)c2)cc1OCC | -10.3% (inactive)
28 | COc1ccc(CN2C(=O)C(CC(=O)NC3CCCCC3)CC(C(=O)N3CCOCC3)=C2C)cc1 (stereo not drawn) | 1.08% (inactive)
29 | COc1ccc(CN2CC(C(=O)NC3CCCCC3)CC2=O)cc1 (stereo not drawn) | 6.81% (inactive)
30 | CCCC(=O)Nc1ncnc2c1ncn2[C@@H]1O[C@@H]2OP(=O)(O)OC[C@H]2[C@H]1OC(=O)CCC | 49.2% (active)
31 | C[C@H]1CN([C@@H](C)CO)C(=O)CCCn2cc(nn2)CO[C@@H]1CN(C)C(=O)Nc1ccccc1 | -15.3% (inactive)
32 | CCOC(=O)C1CCCN(S(=O)(=O)c2ccc3c(c2)C(C)(C)C(=O)N3C)C1 (stereo not drawn) | -3.23% (inactive)
33 | CCS(=O)(=O)N1Cc2ccccc2CC1C(=O)Nc1nc2ccc(F)cc2s1 (stereo not drawn) | 5.39% (inactive)
34 | COc1ccc(NC(=O)COC(=O)C2COc3ccccc3O2)cc1 (stereo not drawn) | 11.1% (inactive)
35 | CC(=O)Nc1ccc(SCC(=O)NC(=O)c2ccc(Cl)cc2)cc1 | 2.13% (inactive)
36 | Nc1nonc1-n1nnc(C(=O)N/N=C/c2ccc(Cl)cc2)c1-c1ccc2c(c1)OCO2 | -7.77% (inactive)
37 | O=C1c2ccccc2-c2ccccc2NC1O (stereo not drawn) | 10.3% (inactive)
38 | CCCc1ccc(S(=O)(=O)N2CCN(C(=O)c3cc(C)on3)CC2)cc1 | 8.59% (inactive)
39 | Cc1ccccc1N1CC(C(=O)Nc2nnc(SCCC3OCCO3)s2)CC1=O (stereo not drawn) | -0.56% (inactive)
40 | COc1ccc(Cl)cc1NC(=O)CN(C)C(=O)c1cn(-c2ccccc2)nc1-c1cccs1 | -7.71% (inactive)
41 | Cc1ccc(CCNC(=O)c2ccc3nc4ccccc4c(=O)n3c2)cc1 | 1.64% (inactive)
42 | COc1ccc([C@H]2C[C@@H](n3cc(COC(=O)c4ccccc4)nn3)[C@H](O)CN2C(=O)c2cccs2)cc1 | -9.97% (inactive)
43 | CCN(c1ccc(NC(=O)COC(=O)CCc2nc3ccccc3n2-c2ccccc2)cc1)C(C)C | -8.81% (inactive)
